Sampled rows, rich in hits. Any-hit rate of the full collection: about 9.4%.
Pf growth 48h: Primary qHTS for delayed death inhibitors of the malarial parasite plastid, 48 hour incubation; hit rate 5.9% among 310,000; P. falciparum luciferase growth in erythrocytes, 48 h; Potency, µM (highest dose often 28.7 µM), actives largely listed as inhibitors
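Here the parasites carry a stable luciferase gene and grow inside erythrocytes in Albumax-based RPMI medium with compound for one erythrocytic cycle. Activity is scored as loss of luminescent signal.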
AMA1 RON2 block: qHTS for Inhibitors of AMA1-RON; Towards Development of Antimalarial Drug Lead: Primary Screen. hit rate 0.2% among 360,000. AID 720542, 2013. Potency, µM (titrated, usually from 58.2 µM), usual class: inhibitors. Plasmodium falciparum AMA1 (3D7) - RON2 peptide interaction. AlphaScreen AMA1-biotinylated RON2 peptide binding; note: nearly all actives have a fitted effect of over 45% in size
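AMA1 (3D7) with his tag at 25 nM final met compounds first, then biotinylated RON2 peptide at 25 nM; detection used donor plus acceptor beads, 10 µg/mL apiece, read by AlphaScreen after 30 min at room temperature.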
SARS PLpro yeast: qHTS of Yeast-based Assay for SARS-CoV PLP. S. cerevisiae expressing SARS-CoV PLpro, growth rescue. Potency, µM (doses to about 32.9 µM), actives largely listed as activators. hit rate 0.19% among 330,000; calls by dose curve; note: nearly all actives have a fitted effect of over 55% in size
Pf growth 96h: Primary qHTS for delayed death inhibitors of the malarial parasite plastid, 96 hour incubation | hit rate 6.9% among 320,000 | P. falciparum luciferase reporter growth, 96 h | Potency, µM (highest dose often 28.7 µM), actives largely listed as inhibitors | AID 504834, 2011
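P. falciparum expressing integrated firefly luciferase, in erythrocytes at 2% hematocrit, 0.05% parasitemia, incubated with compounds 96 h at 37 C, 5% CO2. Growth inhibition read as loss of luminescence; two-generation exposure targets delayed-death apicoplast inhibitors.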
Each line names hits and unclear results; the compound was inactive in the other large screens. Unless noted, calls come from the whole dose curve; as a rule, active = well fitted curve in the direction sought with a large enough effect; inconclusive = small, poorly fitted or top-dose-only effect, or another doubt; inactive = no such curve, though single readings can be large; an effect the other way counts as inactive or inconclusive.

COc1ccc(NC(=O)N2CCCC2C(=O)NCc2ccc(F)cc2)cc1 (configuration not stated)	none
O=C(CN1C(=O)C2C3C=CC(C3)C2C1=O)Nc1cccc2c1CCCC2 (configuration not stated)	none
COc1ccc(/C=C2\SC(=S)N(CCCC(=O)N3CCCCC3CCO)C2=O)cc1 (configuration not stated)	Pf growth 48h inconclusive, Pf growth 96h 8.28µM
O=C(c1ccc(NS(=O)(=O)c2ccc3c(c2)OCCO3)cc1)N1CCCCC1	none
COc1ccccc1NS(=O)(=O)c1cc(NC(=O)c2cccs2)ccc1N1CCOCC1	Pf growth 48h 9.3µM, Pf growth 96h inconclusive
O=C(Nc1ccnn1C1CCN(CCCc2ccccc2)CC1)c1ccccc1	none
CCOc1cc(CO)cc(Br)c1OCC(=O)Nc1ccccc1C	none
CCOC(=O)CN1CC23C=CC(O2)C(C(=O)Nc2cc(OC)ccc2OC)C3C1=O (configuration not stated)	Pf growth 96h inconclusive
CCc1cc(Cn2nc(-c3ccccc3)cc2C(=O)NCc2cccs2)on1	Pf growth 48h 15µM, Pf growth 96h 5.9µM
CCOC(=O)c1ccc(NC(=O)COc2ccc(S(=O)(=O)NC(C)CC)cc2)cc1 (configuration not stated)	Pf growth 48h inconclusive, Pf growth 96h 10µM
O=C(NCc1ccccc1)c1sc(=S)n2c1[nH]c(=O)c1ccccc12	Pf growth 96h 13µM
Nc1nc(-c2ccc(Cl)cc2)cc(C(F)(F)F)n1	Pf growth 96h 7.4µM
COc1cc(CNc2cccc(C(=O)O)c2)cc(Br)c1OCC(=O)NC(C)(C)C	Pf growth 96h 12µM
Cc1ccc(C)c(N=Cc2cc3c(cc2[N+](=O)[O-])OCO3)c1	Pf growth 48h inconclusive, Pf growth 96h 0.042µM
COc1ccc(-c2oc(/N=C/N3CCOCC3)c(C#N)c2-c2ccc(OC)cc2)cc1	Pf growth 48h 6.6µM (no result: Pf growth 96h)
O=C(Nc1ccccc1N1CCN(C(=O)c2ccc(Cl)cc2)CC1)c1cc2ccccc2o1	Pf growth 48h inconclusive (no result: Pf growth 96h)
Cc1cccc(C(=O)N2CCC(=O)N(C(COCc3cccc(Cl)c3)Cc3ccccc3)CC2)c1 (configuration not stated)	Pf growth 48h inconclusive, Pf growth 96h inconclusive
CC1=CC2CC1C1C(=O)N(c3ccc(S(=O)(=O)Nc4nc(C)cc(C)n4)cc3)C(=O)C21 (configuration not stated)	none
COc1cccc(/C=N/Nc2ncnc3c2ncn3Cc2ccccc2)c1O	Pf growth 48h 1.9µM, SARS PLpro yeast inconclusive, Pf growth 96h 2.3µM
CCOc1cc(-c2c(C#N)c(N)nc3c2CCc2ccccc2-3)ccc1O	Pf growth 48h inconclusive
FC(F)Oc1ccc(-c2c[n+]3c(n2-c2ccccc2)CCCCC3)cc1	Pf growth 48h inconclusive, Pf growth 96h inconclusive
Cc1ccc2[nH]c(C(=O)N/N=C/c3ccccc3O)c(C)c2c1	Pf growth 48h 2.33µM, Pf growth 96h 4.65µM
CCOc1ccc(NS(=O)(=O)c2ccc(N)cc2)cc1	none (no result: Pf growth 96h)
Cc1ccc(CNC(=O)CNS(=O)(=O)c2cccc3nsnc23)cc1	none
CC(C)NC(=O)C1CCN(Cc2cccc(Oc3ccccc3)c2)CC1	AMA1 RON2 block inconclusive
O=C(c1ccc(Cn2cc(Br)cn2)cc1)N1CCN(c2ccccc2)CC1	none
CNC(=S)NC1CC2CCC(C1)N2Cc1ccccc1 (configuration not stated)	none
Cc1ccc(-c2nnn(CC(=O)N(CC3CCCO3)C(C(=O)NC3CCCC3)c3ccc(F)cc3)n2)o1 (configuration not stated)	Pf growth 48h 12µM (no result: Pf growth 96h)
O=C1CN(C(=S)NC(=O)c2ccccc2[N+](=O)[O-])CCN1	Pf growth 96h 7.4µM
CCOc1cc(CNc2ccc(S(N)(=O)=O)cc2)ccc1OCC(=O)NC(C)(C)C	Pf growth 96h inconclusive
O=C(CSc1ccc2nnc(CCNC(=O)c3ccccc3)n2n1)NCc1ccccc1	Pf growth 96h inconclusive
CC(NC(=O)CSc1nnc(-c2cc3cc(Cl)ccc3o2)n1C)c1ccccc1 (configuration not stated)	Pf growth 48h inconclusive, Pf growth 96h 4.7µM
Cc1cc(C)n(-c2nc3ccccc3c(=O)n2OCc2ccc(F)cc2)n1	Pf growth 48h inconclusive, Pf growth 96h 8.3µM
COc1cc2c(cc1OC)C(=O)N1[C@H]3c4cc(Cl)ccc4OC[C@@H]3[C@H](c3ccccc3)[C@]1(C)C(=O)N2	Pf growth 48h 14.7µM, Pf growth 96h 9.28µM
COc1cc(/C=C/C(=O)Nc2cccc(S(=O)(=O)NC3=NCCCCC3)c2)ccc1OCC#N	Pf growth 48h 10µM, Pf growth 96h inconclusive
CN1/C(=C/C(=O)c2cccs2)Sc2ccccc21	none (no result: Pf growth 48h, AMA1 RON2 block)
CN(C)c1ccc(NC(=O)CSc2nc3ccccc3c(=O)n2CC2CCCO2)cc1 (configuration not stated)	Pf growth 96h 4.1µM
COc1ccc(CS(=O)(=O)/C(Cl)=C(/Cl)C(=O)Nc2ccc(OC)nc2)cc1	Pf growth 96h inconclusive (no result: Pf growth 48h)
O=C(NCc1ccc2c(c1)OCO2)c1ccc(-c2ccc(Cl)cc2)o1	Pf growth 48h inconclusive
Brc1ccc(-c2nnc3ccc(N4CCN(c5ccccc5)CC4)nn23)cc1	Pf growth 48h inconclusive, Pf growth 96h 12µM
O=c1[nH]c2ccccc2c(O)c1-c1ccccc1[N+](=O)[O-]	none
CC1(C(=O)Nc2cccc(C#N)c2)CCN1C(=O)CCc1ccccc1 (configuration not stated)	none (no result: Pf growth 48h, SARS PLpro yeast, Pf growth 96h)
C[N+](C)(C)CCCCCCCCCC[N+](C)(C)C	Pf growth 48h 0.657µM, Pf growth 96h 0.262µM
Cc1[nH]c2c(ccc3ccccc32)c1C1C(CCN)C1(C)C (configuration not stated)	Pf growth 48h 10µM (no result: Pf growth 96h)
Cc1ccc(S(=O)(=O)Nc2cc(C)c(O)c(S(=O)(=O)c3ccc(C)cc3)c2)cc1	Pf growth 48h inconclusive, Pf growth 96h inconclusive
O=C(CCl)Nc1ccc2c(c1)OCO2	Pf growth 48h inconclusive, Pf growth 96h 14.7µM
Cc1[nH]c(C)c(Cl)c(=O)c1Cl	Pf growth 48h 6µM, Pf growth 96h 3.4µM (no result: AMA1 RON2 block, SARS PLpro yeast)
CCOC(=O)c1c(C)c(C(=O)Nc2cc(OC)ccc2OC)c(C)n1CC	Pf growth 48h inconclusive, AMA1 RON2 block inconclusive
N#CC1=C(N)Oc2cc(N)ccc2C1c1cccc(F)c1 (configuration not stated)	none
COc1ccc(C2C(C(=O)N3CCC4(CC3)OCCO4)CC(=O)N2c2ccc(OC)cc2)cc1 (configuration not stated)	Pf growth 48h 12µM (no result: Pf growth 96h)
CCOc1ccc(-n2c(SCC(N)=O)nc3c([nH]c4ccccc43)c2=O)cc1	Pf growth 96h inconclusive (no result: Pf growth 48h)
O=S(=O)(c1cccs1)N1CCC(CO)(Cc2ccc(Cl)cc2)CC1	Pf growth 96h 0.738µM
O=C(Nc1ccc2c(c1)OCO2)C1(S(=O)(=O)c2ccc(Cl)cc2)CC1	Pf growth 96h 1.85µM
CCc1ccc(-c2nc(CN3CCC(C(=O)NCCc4ccc(OC)c(OC)c4)CC3)c(C)o2)cc1	Pf growth 48h inconclusive, Pf growth 96h inconclusive
C/C(=N\OCC(=O)Nc1ccccc1C(C)(C)C)c1ccc2c(c1)OCCO2	Pf growth 48h 9.3µM, Pf growth 96h inconclusive
COc1ccccc1C(=O)N(Cc1ccc(Cl)cc1)C1CCS(=O)(=O)C1 (configuration not stated)	Pf growth 96h 11.7µM
COc1ccc(-n2c(-c3ccc(Br)cc3)c[n+]3c2CCc2ccccc2-3)cc1	Pf growth 48h 1.9µM, Pf growth 96h 0.47µM
Cc1cc(NC(=O)c2ccc(COc3ccc(Cl)c(C)c3)o2)no1	Pf growth 96h 9.28µM
O=C(N/N=C/c1cccc([N+](=O)[O-])c1)C1CC1c1ccccc1 (configuration not stated)	Pf growth 96h 12µM
CCOC(=O)C1=C(C)OC(=Cc2ccc(OC)cc2)C1=O	none (no result: Pf growth 48h, SARS PLpro yeast, Pf growth 96h)
